In PubChem BioAssay (NCATS) one finds Potency data, which are given here for 16 molecules.

Assay [1] can be described thus: qHTS of pediatric cancer cell lines to identify multiple opportunities for drug repurposing: Primary screen for U-2 OS cells (AID 1347096). Note: nearly all actives have a fitted effect of over 50% in size. The method in brief: (§1)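 Cells (500-1,000/well) in growth media were settled 5 h at 37 degrees C, then given compounds for 48 h. Viability was read as CellTiter-Glo luminescence. Primary runs used MIPE at 11 points (0.78 nM-46 µM) and NPC at 8 points (0.59 nM-46 µM); follow-ups used 11 points.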

A short description of assay [2]: qHTS of pediatric cancer cell lines to identify multiple opportunities for drug repurposing: Primary screen for Saos-2 cells (AID 1347097). Note: nearly all actives have a fitted effect of over 40% in size. The method in brief: (§2)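 ATP-based luminescence (CellTiter-Glo) quantifies viability after a 48-hour exposure. Compounds are dosed across 8 or 11 final concentrations; DMSO and 2.3 µM bortezomib serve as controls.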
The nature of assay [3]: qHTS of pediatric cancer cell lines to identify multiple opportunities for drug repurposing: Primary screen for SK-N-SH cells (AID 1347098). Note: nearly all actives have a fitted effect of over 65% in size. The method in brief: (§3)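 Cells (500-1,000/well) rested 5 h, then received compounds for 48 h; metabolically active cells were measured by CellTiter-Glo luminescence. Final concentrations spanned up to 46 µM (MIPE, 11-point) or 0.59 nM-46 µM (NPC, 8-point) in primary screens, 11-point in follow-ups.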

Assay [4] can be described thus: qHTS of pediatric cancer cell lines to identify multiple opportunities for drug repurposing: Primary screen for Rh18 cells (AID 1347102). Note: nearly all actives have a fitted effect of over 65% in size. The method in brief: as §1
A short description of assay [5]: qHTS of pediatric cancer cell lines to identify multiple opportunities for drug repurposing: Primary screen for OHS-50 cells (AID 1347103). Note: nearly all actives have a fitted effect of over 40% in size. The method in brief:
as §3

Assay [6] in a line: qHTS of pediatric cancer cell lines to identify multiple opportunities for drug repurposing: Primary screen for RD cells (AID 1347104). Note: nearly all actives have a fitted effect of over 55% in size. The method in brief: as §2
Assay [7] can be described thus: qHTS of pediatric cancer cell lines to identify multiple opportunities for drug repurposing: Primary screen for MG 63 (6-TG R) cells (AID 1347105). Note: nearly all actives have a fitted effect of over 50% in size. The method in brief:
as §2

Assay [8] in a line: qHTS of pediatric cancer cell lines to identify multiple opportunities for drug repurposing: Primary screen for BT-12 cells (AID 1347101). Note: nearly all actives have a fitted effect of over 25% in size. The method in brief: as §3
A short description of assay [9]: qHTS of pediatric cancer cell lines to identify multiple opportunities for drug repurposing: Primary screen for NB1643 cells (AID 1347099). Note: nearly all actives have a fitted effect of over 50% in size. The method in brief: as §2
Assay [10] in a line: qHTS of pediatric cancer cell lines to identify multiple opportunities for drug repurposing: Primary screen for LAN-5 cells (AID 1347100). The method in brief:
as §1

Inconclusive results are not listed. Activity calls are given as the source filed them. Calls come from the whole dose curve; as a rule, active = well fitted curve in the direction sought with a large enough effect; inconclusive = small, poorly fitted or top-dose-only effect, or another doubt; inactive = no such curve, though single readings can be large; an effect the other way counts as inactive or inconclusive.
Potency is the fitted concentration of half-maximal effect.

With `Cc1cc(Nc2cc(CN3CCOCC3)c3nc(C)c(Cc4ccc(Cl)cc4F)n3n2)n[nH]1`, the Potency result in assay [1] is “inactive”. Further, the Potency is 5.9 µM (active) in assay [2]; 6.81 µM (active) in assay [3]; 13.2 µM (active) in [4]; 27.3 µM (active) in assay [5]; 20.9 µM (active) in assay [6]; 14.8 µM (active) in [7].

With `CC1(C)O[C@@H]2C[C@@H]3[C@H]4C[C@@H](F)C5=CC(=O)C=C[C@]5(C)[C@@]4(F)[C@@H](O)C[C@]3(C)[C@]2(C(=O)CO)O1`, the Potency entry in assay [1], in [2], in assay [3], in [8], in assay [4] and in assay [5] was “inactive” throughout. Further, the Potency entry in [7] is “inactive”.

In the case of `CNC(=O)c1ccccc1Nc1nc(Nc2ccc(N3CCOCC3)cc2OC)ncc1Cl`, the Potency in assay [1] is 18.7 µM (active); in [2], 1.18 µM (active); in assay [9], 0.332 µM (active); in assay [10], 0.264 µM (active); in [4], 5.9 µM (active); in [5] it was 0.306 µM (active). For the same molecule, the Potency is 0.469 µM (active) in assay [6] and 0.935 µM (active) in assay [7].

`CC(=O)OCCN1C(=O)c2c(C)nc3ccc(S(=O)(=O)N4CCOCC4)cc3c2C1=O`: the Potency result in [1], in assay [2], in assay [3] and in assay [4] was “inactive” in each case. Also, the Potency in assay [8] is 10.9 µM (active); in [5], 24.3 µM (active).

With `O=C(Cc1ccc(-c2ccc(OCCN3CCOCC3)cc2)cn1)NCc1ccccc1`, the Potency in assay [1] was 3.72 µM (active); in [2] it was 0.0148 µM (active); in [9], 0.0833 µM (active); in assay [10], 0.0093 µM (active); in [4] it was 13.2 µM (active); in assay [5], 0.0306 µM (active). The Potency in assay [6] is 0.0526 µM (active); in assay [7], 0.0235 µM (active).

Take `O=C(NCCCNc1nc(Nc2cccc(NC(=O)N3CCCC3)c2)ncc1I)c1cccs1`: the Potency entry in assay [1] was “inactive”. In addition, the Potency in assay [2] is 3.32 µM (active); in assay [9], 11.8 µM (active); in assay [10] it was 0.833 µM (active); in assay [8], 24.3 µM (active); in assay [4], 14.8 µM (active); in assay [5], 24.3 µM (active). Also, the Potency in [6] is 16.6 µM (active); in assay [7], 3.72 µM (active).

Consider `CNC(=O)c1nn(C)c2c1C(C)(C)Cc1cnc(Nc3ccc(N4CCN(C)CC4)cc3)nc1-2`, for which the Potency in assay [1] is 5.9 µM (active); in assay [2], 2.35 µM (active); in [9], 0.743 µM (active); in assay [10], 0.662 µM (active); in assay [8], 6.85 µM (active); in assay [4], 3.32 µM (active). The Potency in assay [5] was 1.53 µM (active); in [6], 3.72 µM (active).

For `CC(C)(C)NC(=O)[C@H]1CN(Cc2cccnc2)CCN1C[C@@H](O)C[C@@H](Cc1ccccc1)C(=O)N[C@H]1c2ccccc2C[C@H]1O`, the Potency result in assay [1] is “inactive”. Also, the Potency is 18.7 µM (active) in [2]; 15.2 µM (active) in assay [3]; 1.05 µM (active) in assay [9]; 19.3 µM (active) in assay [5]; 1.48 µM (active) in assay [6].

Turning to `O=C(Nc1cc(C(F)(F)F)cc(C(F)(F)F)c1)c1cc(Cl)ccc1O`, the Potency in assay [1] is 4.69 µM (active); in assay [2] it was 2.64 µM (active); in assay [9], 0.372 µM (active); in assay [10] it was 0.332 µM (active); in [8], 1.72 µM (active); in assay [4], 4.18 µM (active). The Potency in [5] was 0.432 µM (active); in assay [6], 0.662 µM (active); in assay [7], 0.743 µM (active).

With `Clc1ccc2ncc(-c3cccc(NC4CNC4)n3)n2c1`, the Potency entry in [1], in [2], in [4] and in assay [7] was “inactive” throughout. In addition, the Potency in assay [3] is 3.41 µM (active); in assay [10], 16.6 µM (active); in assay [8], 8.63 µM (active).

On to `CN(C)CCCN=c1c2ccccc2n(C)c2[nH]c(=O)n(C)c(=O)c12`, for which the Potency result in assay [1] and in assay [2] was “inactive” in each case. Also, the Potency in [3] is 4.29 µM (active); in assay [9], 3.32 µM (active); in assay [6] it was 13.2 µM (active).

Turning to `Nc1nc(Nc2ccc(S(N)(=O)=O)cc2)nn1C(=O)c1c(F)cccc1F`, the Potency entry in assay [1] and in [4] was “inactive” throughout. Besides, the Potency was 13.2 µM (active) in [2]; 8.57 µM (active) in assay [3]; 13.7 µM (active) in assay [8]; 9.68 µM (active) in assay [5]; 11.8 µM (active) in assay [6].

On to `O=C(NCCS(=O)(=O)c1ccc(C(F)(F)F)cn1)c1ccc(Cl)cc1`, for which the Potency entry in assay [1], in [2], in assay [9], in assay [10], in assay [8] and in assay [4] was “inactive” each time. The Potency result in [5], in assay [6] and in assay [7] was “inactive” in each case.

Take `Cn1cc(-c2[nH]c3cc(NC(=O)[C@H](N)C4CCCCC4)cc4c3c2C=NNC4=O)cn1`: the Potency in [1] is 11.8 µM (active); in assay [2], 4.69 µM (active); in assay [3] it was 19.2 µM (active); in assay [10], 1.48 µM (active); in assay [5] it was 1.22 µM (active); in assay [6] it was 14.8 µM (active).

For the molecule `CN1CCN(Cc2ccc(NC(=O)Nc3ccc(Oc4cc(NC(=O)C5CC5)ncn4)cc3)cc2C(F)(F)F)CC1`, the Potency entry in assay [1] is “inactive”. The Potency in assay [2] is 0.59 µM (active); in assay [9], 0.526 µM (active); in [10] it was 2.35 µM (active); in assay [8] it was 0.485 µM (active); in assay [5], 0.485 µM (active); in [6] it was 0.662 µM (active). The Potency in [7] was 1.87 µM (active).

With `CCN1CCN(Cc2ccc(-c3cc4c(N[C@H](C)c5ccccc5)ncnc4[nH]3)cc2)CC1`, the Potency in assay [1] is 18.7 µM (active); in [2], 0.209 µM (active); in assay [3], 21.5 µM (active); in [10] it was 0.0148 µM (active); in assay [8], 0.769 µM (active); in assay [4] it was 5.9 µM (active). The Potency is 0.153 µM (active) in assay [5] and 0.0074 µM (active) in assay [6].
